Bioassay records (PubChem BioAssay)
TDP1 cell CPT = DT40-hTDP1 cell growth loss with CPT; chicken DT40 Tdp1-/-;hTDP1 cells + 20 nM CPT, ATP luminescence, 48 h; Potency, µM (highest dose often 46.2 µM), usual class: inhibitors; actives 12% (n = 420,000); AID 686979; further: nearly all actives have a fitted effect of over 55% in size
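Cell growth measured by CellTiter-Glo luminescence after a minimum 48 h, 37 C compound exposure with 20 nM CPT in Tdp1-knockout DT40 cells stably expressing hTDP1, seeded 400/well; qHTS titration format.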
HT1080NT lethal = kills 2HG-producing HT-1080-NT fibrosarcoma cells; HT-1080-NT fibrosarcoma viability, CellTiter-Glo ATP luminescence, 48 h; Potency, µM (top dose mostly 46.1 µM), hits mostly cytotoxic; actives 1.6% (n = 360,000); AID 686970;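 further: NT is the 2HG producing partner of a matched IDH1 knockdown line; nearly all actives have a fitted effect of over 55% in size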
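Toxicity toward the 2HG-producing NT line was scored as %Activity, normalised to DMSO and no-cell wells, from CellTiter-Glo luminescence after 48 hours' treatment.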
IL-1B inflam inh = inhibitors of inflammasome signaling (IL-1 beta secretion). THP-1 LPS/ATP IL-1B secretion, AlphaLISA, 16 h; active compounds read low. activity change, % at 57.5 µM. actives 4.7% (n = 360,000). AID 743279; in the data active means activity change below about -50%; inconclusive means mostly about -30% to -49%
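Secreted IL-1B measured by AlphaLISA bead assay after 16 h compound exposure of THP-1 cells; compounds (final up to 57.5 uM) added 1 h before LPS (250 ng/mL) and ATP (1.25 mM) stimulation; lower signal means less secretion.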
HT1080 IDH1KD tx = toxicity to HT-1080 IDH1 knockdown cells (counter line) | HT-1080 IDH1 knockdown viability, ATP luminescence, 48 h | Potency, µM (highest dose often 46.1 µM), actives largely listed as cytotoxic | actives 2% (n = 360,000) | AID 686971
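After a 2 h attachment period, IDH1KD HT-1080 cells took pin-transferred compound for 48 h at 37 °C; ATP-based luminescence after 10 min room-temperature reagent incubation reported viability.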
TDP1 cell noCPT = qHTS for Inhibitors of human tyrosyl-DNA phosphodiesterase 1 (TDP1): qHTS in cells in absence of CPT; actives 15% (n = 420,000); Potency, µM (highest dose often 46.2 µM), hits mostly inhibitors; DT40 Tdp1-/- hTDP1 cells, no CPT, ATP luminescence, 48 h; further: nearly all actives have a fitted effect of over 55% in size
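Growth kinetics read by CellTiter-Glo luminescence after ≥48 hr at 37 °C. Cells: DT40 Tdp1-/- stably carrying human TDP1, 400 per well, compound exposure in the absence of CPT (DMSO vehicle).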
Large screens that a line does not name were inactive. Compounds with a hit are over-represented: about 19% of the library has one in this group of screens. Unless noted, the call rests on the fitted dose curve; in most records, active means well fitted curve in the direction sought with a large enough effect; inconclusive means small, poorly fitted or top-dose-only effect, or another doubt; inactive means no such curve, though single readings can be large; an effect the other way counts as inactive or inconclusive.

COc1ccc(CN2CCC(Cc3ccccc3)CC2)c(C)c1C	TDP1 cell CPT inconclusive, HT1080NT lethal inconclusive, IL-1B inflam inh -78, HT1080 IDH1KD tx inconclusive, TDP1 cell noCPT inconclusive
CCOc1cc(CO)cc(Br)c1OCC(=O)O	none
Cc1ccccc1-n1ncc(C(C)NC(=O)c2ccccc2)c1C (stereo unspecified)	TDP1 cell CPT inconclusive, TDP1 cell noCPT inconclusive
CC(C)(C)OC(=O)N1CCC(c2c(C(=O)NC3CCCCC3)cnn2-c2ccc(F)cc2F)CC1	TDP1 cell CPT 21µM, TDP1 cell noCPT inconclusive (no result: HT1080NT lethal, IL-1B inflam inh, HT1080 IDH1KD tx)
O=C(Cc1cccs1)N(Cc1cccs1)C1(C(=O)NC2CCCC2)CCCCC1	TDP1 cell CPT 8.2µM, TDP1 cell noCPT 6.5µM
CCOc1ccc2nc(N(CCN(C)C)C(=O)/C=C/c3cccs3)sc2c1	TDP1 cell CPT inconclusive, IL-1B inflam inh -71.3, TDP1 cell noCPT 23.1µM
Cc1cc(C(=O)COC(=O)C2=COCCO2)c(C)n1-c1cccc(F)c1	TDP1 cell CPT inconclusive, TDP1 cell noCPT inconclusive
O=C(N/N=C/c1cc(Br)ccc1O)Nc1ccccc1	TDP1 cell CPT inconclusive, HT1080NT lethal inconclusive, IL-1B inflam inh -97, HT1080 IDH1KD tx inconclusive, TDP1 cell noCPT inconclusive
Cc1cccc(N(Cc2ccccc2)C(=O)c2ccc(F)c(S(=O)(=O)N3CCOCC3)c2)c1	TDP1 cell CPT inconclusive, TDP1 cell noCPT inconclusive
COc1ccc(C(=O)/C=C/C(=O)N(CC(=O)NC2CCCCC2)Cc2ccc(F)cc2)c(O)c1	TDP1 cell CPT 5.2µM, IL-1B inflam inh -98, TDP1 cell noCPT 4.6µM
Cc1ccc(C)c(CSc2ccc3nnc(-c4ccccn4)n3n2)c1	TDP1 cell CPT inconclusive, IL-1B inflam inh -70, TDP1 cell noCPT inconclusive
CCOc1ccccc1NC(=O)C(=O)N/N=C/c1cc(Br)ccc1O	TDP1 cell CPT inconclusive, HT1080NT lethal inconclusive, HT1080 IDH1KD tx inconclusive, TDP1 cell noCPT 10µM
CCC(C)NC(=O)c1ccc2nc(Cc3ccccc3)oc2c1 (stereo unspecified)	TDP1 cell CPT inconclusive, TDP1 cell noCPT 14.6µM (no result: HT1080NT lethal, IL-1B inflam inh, HT1080 IDH1KD tx)
CCCN1CCN(CCCNC(=O)c2cc3c(s2)-c2ccccc2OC3)CC1	TDP1 cell CPT inconclusive, HT1080NT lethal 23µM, IL-1B inflam inh inconclusive, HT1080 IDH1KD tx inconclusive, TDP1 cell noCPT inconclusive
CCOC(=O)c1c(NC(=O)Cc2ccccc2)sc2c1CCN(C)C2	TDP1 cell CPT inconclusive, IL-1B inflam inh inconclusive, TDP1 cell noCPT 13µM
CCCCn1c(N)c(N(CC)C(=O)c2cccs2)c(=O)[nH]c1=O	none
COc1ccc(CN2CCN(C(=O)c3ccco3)CC2)c(OC)c1OC	none
CN1CCN(S(=O)(=O)c2ccc(N3CCN(C(c4ccccc4)c4ccccc4)CC3)nc2)CC1	TDP1 cell CPT inconclusive, HT1080 IDH1KD tx inconclusive, TDP1 cell noCPT 16µM
COc1cc(C)c(CN2CCOc3ccc(C(O)c4cccnc4)cc3C2)cc1C (stereo unspecified)	TDP1 cell noCPT 18.4µM (no result: HT1080NT lethal, IL-1B inflam inh, HT1080 IDH1KD tx)
O=C(O)Cn1nnc(COc2ccccc2)n1	none
COc1ccc(S(=O)(=O)NNC(=O)C(=O)NNc2ccccn2)cc1	none
O=C(Nc1ccc(Br)cc1)NC1CCCCCCC1	TDP1 cell CPT inconclusive, HT1080NT lethal inconclusive, IL-1B inflam inh -90, HT1080 IDH1KD tx inconclusive, TDP1 cell noCPT inconclusive
Cc1ccc(-c2csc3nc[nH]c(=O)c23)cc1	HT1080NT lethal inconclusive, TDP1 cell noCPT inconclusive
COc1ccc(CC(=O)NCc2n[nH]c(=S)n2-c2ccccc2OC)cc1	none
O=C1C=CC[C@H](/C=C/C[C@@H](O)C[C@H](O)CCc2ccccc2)O1	TDP1 cell CPT inconclusive, IL-1B inflam inh -97, TDP1 cell noCPT inconclusive
COC(=O)c1ccccc1NC(=O)c1oc2ccc3c(c2c1C)C(=O)CC(C)(C)O3	none (no result: HT1080NT lethal, IL-1B inflam inh, HT1080 IDH1KD tx)
